Data as given in the supplement of paper PMC7724964.
± gives the standard deviation of the averaged measurements.

How the values were obtained:
Assay in all cases: phage ELISA signal ratio (GST-PRM binding over GST background); higher = stronger binding of peptide-phage to the PRM
[1] = molecular target: T1, ALDOA 1-364 Glycolytic (domain begin residue: 1, domain end residue: 364), P04075
T1 chain: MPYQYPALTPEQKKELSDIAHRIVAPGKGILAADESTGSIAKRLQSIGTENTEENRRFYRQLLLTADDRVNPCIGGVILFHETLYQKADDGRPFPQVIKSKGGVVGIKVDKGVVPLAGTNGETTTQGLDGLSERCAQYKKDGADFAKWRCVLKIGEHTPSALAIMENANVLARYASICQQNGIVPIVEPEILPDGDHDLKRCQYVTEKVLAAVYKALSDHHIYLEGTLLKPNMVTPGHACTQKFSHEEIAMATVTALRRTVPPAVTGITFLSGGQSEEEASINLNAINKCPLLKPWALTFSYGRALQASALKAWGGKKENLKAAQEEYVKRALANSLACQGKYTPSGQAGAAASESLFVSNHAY
Procedure: (§1)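 Phage-displayed random hexadecapeptides (Cys-free, flanked by invariant Gly linkers, fused to the M13 P8 major coat protein) were selected over 5 rounds against GST-fused human PRM domains. Individual clones from rounds 4-5 were tested by phage ELISA, and positive clones binding the target but not GST were sequenced. Values are the ELISA signal ratio of target over background (GST); the background signal is given separately.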

[2] = molecular target: ARF3 1-181 Arf (domain begin residue: 1, domain end residue: 181), P61204
Procedure: as §1

[3] = molecular target: T2, ARFGEF2 639-829 Sec7 (domain begin residue: 639, domain end residue: 829), Q9Y6D5
T2 chain: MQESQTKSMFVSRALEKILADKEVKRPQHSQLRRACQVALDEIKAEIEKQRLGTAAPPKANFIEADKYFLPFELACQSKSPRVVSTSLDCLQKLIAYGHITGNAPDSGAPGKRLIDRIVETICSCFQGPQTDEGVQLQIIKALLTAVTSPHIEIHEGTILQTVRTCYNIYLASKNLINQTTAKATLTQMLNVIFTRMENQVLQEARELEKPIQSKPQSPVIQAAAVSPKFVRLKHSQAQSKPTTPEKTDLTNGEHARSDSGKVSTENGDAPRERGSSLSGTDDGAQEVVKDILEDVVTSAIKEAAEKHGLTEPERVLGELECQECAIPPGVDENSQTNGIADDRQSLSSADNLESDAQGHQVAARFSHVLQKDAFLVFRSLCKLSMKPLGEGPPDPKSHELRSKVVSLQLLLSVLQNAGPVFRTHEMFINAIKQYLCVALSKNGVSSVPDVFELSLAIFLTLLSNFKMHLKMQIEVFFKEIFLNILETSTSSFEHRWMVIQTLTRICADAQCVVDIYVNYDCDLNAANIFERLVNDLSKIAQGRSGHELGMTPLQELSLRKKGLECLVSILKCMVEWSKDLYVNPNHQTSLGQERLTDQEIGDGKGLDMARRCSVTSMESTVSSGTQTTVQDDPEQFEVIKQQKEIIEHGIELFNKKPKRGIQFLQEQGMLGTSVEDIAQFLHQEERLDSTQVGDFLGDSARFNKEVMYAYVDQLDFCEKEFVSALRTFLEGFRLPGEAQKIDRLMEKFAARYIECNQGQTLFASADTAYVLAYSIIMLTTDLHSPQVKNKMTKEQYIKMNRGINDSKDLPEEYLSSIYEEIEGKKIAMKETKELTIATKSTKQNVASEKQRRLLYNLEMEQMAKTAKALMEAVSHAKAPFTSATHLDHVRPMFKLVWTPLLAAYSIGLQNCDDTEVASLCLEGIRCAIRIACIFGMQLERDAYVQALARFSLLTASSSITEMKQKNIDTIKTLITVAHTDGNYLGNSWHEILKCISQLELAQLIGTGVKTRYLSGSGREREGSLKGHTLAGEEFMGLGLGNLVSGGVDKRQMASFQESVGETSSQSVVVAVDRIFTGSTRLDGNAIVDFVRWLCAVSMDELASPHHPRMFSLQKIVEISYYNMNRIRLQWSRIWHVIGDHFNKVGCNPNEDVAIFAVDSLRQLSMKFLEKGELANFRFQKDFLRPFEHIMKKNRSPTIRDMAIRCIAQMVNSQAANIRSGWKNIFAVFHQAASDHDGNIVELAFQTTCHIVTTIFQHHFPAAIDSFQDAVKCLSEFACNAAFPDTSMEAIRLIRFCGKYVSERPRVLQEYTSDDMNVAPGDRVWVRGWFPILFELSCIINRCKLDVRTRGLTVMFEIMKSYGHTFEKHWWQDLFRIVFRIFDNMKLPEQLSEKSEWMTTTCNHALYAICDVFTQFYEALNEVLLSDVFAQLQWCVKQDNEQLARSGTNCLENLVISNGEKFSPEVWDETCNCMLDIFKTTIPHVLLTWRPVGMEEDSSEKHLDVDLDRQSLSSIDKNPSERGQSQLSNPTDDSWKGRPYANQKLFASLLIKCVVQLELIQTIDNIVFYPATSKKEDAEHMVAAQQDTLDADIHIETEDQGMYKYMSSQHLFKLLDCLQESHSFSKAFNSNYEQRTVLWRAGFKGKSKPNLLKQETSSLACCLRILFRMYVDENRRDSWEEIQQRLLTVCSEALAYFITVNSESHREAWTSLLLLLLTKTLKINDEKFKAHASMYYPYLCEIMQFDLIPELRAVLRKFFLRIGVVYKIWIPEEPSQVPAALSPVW
Procedure: as §1

[4] = molecular target: T3, ARID4A 568-634 Tudor-knot (domain begin residue: 568, domain end residue: 634), P29374
T3 chain: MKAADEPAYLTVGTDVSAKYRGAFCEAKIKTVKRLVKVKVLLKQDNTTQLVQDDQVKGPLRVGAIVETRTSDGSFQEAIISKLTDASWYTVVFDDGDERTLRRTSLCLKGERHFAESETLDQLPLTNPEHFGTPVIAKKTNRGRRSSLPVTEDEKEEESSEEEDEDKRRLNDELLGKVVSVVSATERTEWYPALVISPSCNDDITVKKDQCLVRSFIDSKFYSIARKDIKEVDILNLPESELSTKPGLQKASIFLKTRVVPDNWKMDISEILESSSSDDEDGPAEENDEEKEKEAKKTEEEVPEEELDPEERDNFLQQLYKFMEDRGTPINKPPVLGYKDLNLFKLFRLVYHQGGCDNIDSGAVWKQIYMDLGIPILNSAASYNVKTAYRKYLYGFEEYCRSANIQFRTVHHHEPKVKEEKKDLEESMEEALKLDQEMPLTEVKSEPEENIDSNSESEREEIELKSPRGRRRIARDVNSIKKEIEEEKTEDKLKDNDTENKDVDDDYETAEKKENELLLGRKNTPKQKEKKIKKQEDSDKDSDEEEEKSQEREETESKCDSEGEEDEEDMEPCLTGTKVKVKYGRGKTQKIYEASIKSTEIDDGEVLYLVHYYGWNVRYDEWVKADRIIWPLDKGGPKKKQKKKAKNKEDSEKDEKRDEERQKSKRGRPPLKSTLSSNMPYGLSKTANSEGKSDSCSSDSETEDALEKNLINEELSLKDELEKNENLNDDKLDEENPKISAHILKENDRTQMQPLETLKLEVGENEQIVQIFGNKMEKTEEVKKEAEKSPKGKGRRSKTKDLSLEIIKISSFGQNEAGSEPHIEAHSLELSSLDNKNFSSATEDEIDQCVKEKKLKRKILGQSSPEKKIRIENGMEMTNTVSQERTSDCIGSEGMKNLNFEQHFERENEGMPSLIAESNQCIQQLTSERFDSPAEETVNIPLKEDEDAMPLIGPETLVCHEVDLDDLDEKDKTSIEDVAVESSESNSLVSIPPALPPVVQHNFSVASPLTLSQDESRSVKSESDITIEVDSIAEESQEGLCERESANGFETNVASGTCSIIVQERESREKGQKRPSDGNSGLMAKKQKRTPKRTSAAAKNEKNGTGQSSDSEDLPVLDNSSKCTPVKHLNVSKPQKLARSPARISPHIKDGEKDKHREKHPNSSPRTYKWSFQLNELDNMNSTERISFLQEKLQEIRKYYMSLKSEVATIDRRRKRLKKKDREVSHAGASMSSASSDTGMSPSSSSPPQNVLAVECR
Procedure: as §1

[5] = molecular target: KMT2C 1055-1137 PHD (domain begin residue: 1055, domain end residue: 1137)
Procedure: as §1

ARF3 1-181 Arf (domain begin residue: 1, domain end residue: 181), P61204, sequence (P61204 whole entry): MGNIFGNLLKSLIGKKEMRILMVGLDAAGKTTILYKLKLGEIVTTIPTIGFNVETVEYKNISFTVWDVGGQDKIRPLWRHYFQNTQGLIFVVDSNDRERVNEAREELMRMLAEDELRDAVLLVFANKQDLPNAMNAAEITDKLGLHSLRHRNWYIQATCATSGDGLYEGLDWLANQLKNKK

## EFLWDPVQEMHVMVNE
[1]
  phage ELISA signal ratio: 5.28

## AWSYLHGEWEWVQPVM
[1]
  phage ELISA signal ratio: 14.5

## WVYENGEWEWTFPPSA
[1]
  phage ELISA signal ratio: 17.8

## WHVWDPVMEVFDWPEM
[1]
  phage ELISA signal ratio: 18.1

## MYDEWHMPDSYEVVVQ
[1]
  phage ELISA signal ratio: 19.3

## WVQDTWGEGWSYTVQE
[1]
  phage ELISA signal ratio: 20.2

## WTYESGEWNWYTEEKT
[1]
  phage ELISA signal ratio: 23.9

## VQWQERYTDYTFENVT
[1]
  phage ELISA signal ratio: 24.7

## DIYWGYHMTDFISQET
[2]
  phage ELISA signal ratio: 15.3

## LTREHVQWDGVMHWIM
[3]
  phage ELISA signal ratio: 16.4

## MPDGLPEWWQGRHDWW
[3]
  phage ELISA signal ratio: 18.2

## NEGERLWAVLKLWHEE
[3]
  phage ELISA signal ratio: 18.6

## QITMQQYVELWHAAKS
[3]
  phage ELISA signal ratio: 24.1

## WVMPGMEELNIFENMF
[4]
  phage ELISA signal ratio: 3.49

## HFIELMYDAPEMHMPW
[4]
  phage ELISA signal ratio: 5.33 ± 1.7
[5]
  phage ELISA signal ratio: 6.76

## YYWDTILVDNPEWHQL
[4]
  phage ELISA signal ratio: 4.22
